aSyn 5UTR act: Activators via SNCA 5'UTR binding, MLPCN; alpha-synuclein 5'UTR reporter, activators screen; activity score, % (tested at 7.5 µM), hits read low; actives 7.1% (n = 300,000); in the data active = activity score below about -60%
Numbers stand for hits; i = inactive. Not all results are given here.

SMILES | aSyn 5UTR act
O=C(Nc1cccnc1)c1sc2cccc(F)c2c1Cl | -166
Cc1cccc(NC(=O)/C=C/c2cccs2)n1 | -108
CCc1ccc2nc(/N=C(\N)NC(=O)c3ccccc3)nc(C)c2c1 | -120
COc1ccc(OC)c(C(=O)NC2CC(C)(C)Cc3c2cnn3-c2ccccc2)c1 (centres undefined) | i
CCN(CC)S(=O)(=O)c1cc(C(=O)Oc2cccc(-c3cnc4ccccc4n3)c2)ccc1Br | -99
Oc1ccccc1C=Nc1ccccc1-c1nc2ccccc2[nH]1 | -123
Cc1ccccc1C(=O)NCC(=O)c1ccccc1 | -135.0
COc1ccccc1CNC(=O)Cc1ccccc1 | -77
Cc1ccc(N=Nc2c(N)n[nH]c2N)cc1 | -93
Cc1nn(-c2ccccc2)c(C)c1/C=N/NC(=O)CSc1nnc(SCc2ccccc2Cl)s1 | -71.3
O=C(Nc1ccc(Cl)cc1)c1ccc(-c2ccccn2)s1 | -170
Cc1ccc(-c2noc(C3CCCN(C(=O)c4ccccc4Br)C3)n2)o1 (centres undefined) | -92.3
Cc1ccc(Oc2nn[nH]n2)cc1 | -77.5
CCOC(=O)C1(Cc2ccccc2)CCCN(C(=O)C=C(C)C)C1 (centres undefined) | -137
COc1ccc(C(=O)CCc2ccccc2)c(O)c1 | -107
Cn1c(N/N=C/c2c[nH]c3ccccc23)nc2ccccc21 | -126
c1ccc(-c2nc(-c3ccco3)cs2)nc1 | -182.7
CCOc1ccc(NC(=O)NCc2cccn2C)cc1 | -87
CCOc1ccc(-c2cc(C(=O)N3CCC(C)CC3)c3ccccc3n2)cc1 | -128
CC1CCCN(c2ncnc3c2cnn3-c2ccc(Cl)cc2)C1 (centres undefined) | i
COC(=O)C1=C(O)/C(=C\c2cc(C)n(-c3ccccc3C)c2C)N=C1C | -81.7
O=C(Nc1ccc2oc(-c3cccc(F)c3)nc2c1)c1ccccc1F | -119.7
Cc1cc(C)nc(Nc2ccc(N3CCCC3)cc2)n1 | -65
Oc1c(CN2CCCCC2)cc(COCc2ccccc2)c2cccnc12 | i
CC(c1ccccc1)c1nnc(NC(=O)c2ccc3c(c2)OCO3)s1 (centres undefined) | -139
O=C(Nc1ccc(NC(=O)c2ccco2)c(Cl)c1)c1ccccc1 | -99.5
Cn1cccc1C(=O)OCc1csc(-c2ccccc2)n1 | -112
Cc1c(Cl)ccc2sc(NC(=O)C3CC3)nc12 | -85
CCN(CC)c1ccc(C2Nc3cccc4cccc(c34)N2)cc1 | -171

High-throughput results: PubChem BioAssay, Broad Institute
